Source: ChEMBL document CHEMBL1201862, “PubChem BioAssay data set” (2004)
The whole screen tested about 400,000 compounds, of which about 2,100 (0.53%) were called active. Not shown: some 14% with an inconclusive outcome. The rule behind the calls is not given here. The list comes from a sample in which actives are over-represented; it also holds similar structures and randomly drawn compounds.

What follows are compounds tested against Ataxin-2 (Homo sapiens) (UniProt Q99700) (assay: qHTS for Inhibitors of ATXN expression.).
Sequence of Ataxin-2 (Homo sapiens) (Q99700 whole entry): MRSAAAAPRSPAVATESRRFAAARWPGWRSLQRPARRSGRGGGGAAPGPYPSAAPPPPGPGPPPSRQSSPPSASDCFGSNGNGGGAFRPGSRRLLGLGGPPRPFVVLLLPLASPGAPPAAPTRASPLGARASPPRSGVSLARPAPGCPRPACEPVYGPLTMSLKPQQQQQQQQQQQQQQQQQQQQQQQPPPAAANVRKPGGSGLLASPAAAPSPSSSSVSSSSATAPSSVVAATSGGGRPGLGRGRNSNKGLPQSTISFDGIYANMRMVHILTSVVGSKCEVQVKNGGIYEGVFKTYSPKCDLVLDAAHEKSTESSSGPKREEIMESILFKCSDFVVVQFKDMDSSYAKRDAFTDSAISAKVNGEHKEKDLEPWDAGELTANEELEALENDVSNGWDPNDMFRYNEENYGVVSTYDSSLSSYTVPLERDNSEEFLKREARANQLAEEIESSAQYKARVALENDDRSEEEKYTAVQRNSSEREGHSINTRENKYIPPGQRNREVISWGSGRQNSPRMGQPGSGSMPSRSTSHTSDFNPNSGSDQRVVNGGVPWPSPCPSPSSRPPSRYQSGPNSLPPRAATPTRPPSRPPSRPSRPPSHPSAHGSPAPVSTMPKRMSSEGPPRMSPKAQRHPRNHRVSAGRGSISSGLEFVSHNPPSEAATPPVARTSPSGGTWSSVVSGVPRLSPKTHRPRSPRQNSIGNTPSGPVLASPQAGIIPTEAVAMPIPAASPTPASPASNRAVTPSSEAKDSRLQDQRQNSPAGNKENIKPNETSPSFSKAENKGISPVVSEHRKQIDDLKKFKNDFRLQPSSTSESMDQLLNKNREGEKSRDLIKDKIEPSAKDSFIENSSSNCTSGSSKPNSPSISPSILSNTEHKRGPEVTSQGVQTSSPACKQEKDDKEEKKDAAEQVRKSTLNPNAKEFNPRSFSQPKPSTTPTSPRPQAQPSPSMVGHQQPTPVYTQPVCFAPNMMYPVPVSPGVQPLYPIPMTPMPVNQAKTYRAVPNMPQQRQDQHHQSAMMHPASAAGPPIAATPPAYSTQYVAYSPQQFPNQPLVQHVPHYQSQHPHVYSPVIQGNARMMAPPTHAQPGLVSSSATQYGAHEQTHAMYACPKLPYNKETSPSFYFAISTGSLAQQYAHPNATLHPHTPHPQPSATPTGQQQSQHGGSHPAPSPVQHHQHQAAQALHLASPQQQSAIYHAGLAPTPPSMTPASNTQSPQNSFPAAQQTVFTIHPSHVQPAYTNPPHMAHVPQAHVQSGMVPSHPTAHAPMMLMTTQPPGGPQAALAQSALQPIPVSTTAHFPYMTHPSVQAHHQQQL
Format: functional
`O=C(C=P(c1ccccc1)(c1ccccc1)c1ccccc1)c1ccccc1-c1ccccc1C(=O)C=P(c1ccccc1)(c1ccccc1)c1ccccc1` was tested, and the Potency was 20 µM (active). For `O=C(C=Cc1ccccn1)c1ccccc1`, the Potency was 35.5 µM (active). For `CCOC(=O)c1sc(NC(=O)CCN2CCN(C)CC2)c(C(=O)OCC)c1C`, the Potency was “inactive”. `Cc1ccc(S(=O)(=O)N2CCN(C(=O)COC(=O)Cc3ccc(Cl)cc3)CC2)c(C)c1` was tested, and the Potency was “inactive”. `CC(=O)Nc1ccc(S(=O)(=O)Nc2cccc3cccnc23)cc1` was tested, and the Potency was “inactive”. `O=C(CSc1nnc2ccccn12)Nc1ccc(S(=O)(=O)N2CCOCC2)cc1` was tested, and the Potency was “inactive”. For `CC(C)C[C@@H](CN1CCC[C@@H]1CN1C(=O)C(=O)NC[C@@H]1Cc1ccccc1)N1C[C@H](Cc2ccc(O)cc2)N(CC2CCCCCC2)C(=O)C1=O`, the Potency was 28.2 µM (active). In the case of `COc1ccccc1CCC(=O)NNC(=O)Cn1nc(C)cc1C`, the Potency is reported as “inactive”. In the case of `O=C(C1CC(=O)N(c2ccc3c(c2)OCCO3)C1)N1CCN(Cc2ccccc2)CC1` (stereo not drawn), the Potency is reported as “inactive”. `Nc1cccn2c(-c3ccc(Cl)cc3)cnc12` was tested, and the Potency was “inactive”. For `O=C1CCCCC/C1=N/Nc1ccc(OCc2ccccc2)cc1`, the Potency was “inactive”. For `Cc1[nH]n(-c2ccc(Cl)cc2)c(=O)c1N=Nc1cccnc1`, the Potency was “inactive”. With `O=C1/C(=C/Nn2cnnc2)c2ccccc2C(=O)N1c1ccccc1` the Potency was “inactive”. For `Cc1cc(C)c2c(N)c3ccccc3nc2n1`, the Potency was “inactive”. In the case of `CN(CCC1CCCCO1)C(=O)CCc1nnc(CCCCc2ccccc2)o1` (stereo not drawn), the Potency is reported as “inactive”. For `CC(CNC(=O)c1cc(COc2ccc3ncccc3c2)on1)c1ccccc1` (stereo not drawn), the Potency was 44.7 µM (active). With `CCN(CC)c1ccc2c(Cl)c(Br)c(=O)oc2c1` the Potency was “inactive”. In the case of `COC(=O)NCC(c1cccnc1)N1CCN(c2ccccc2)CC1` (stereo not drawn), the Potency is reported as “inactive”. In the case of `COc1ccc(C(=O)/C=C/C(=O)N(CC(=O)NCCC(C)C)Cc2cccs2)c(O)c1`, the Potency is reported as 31.6 µM (active). With `O=c1cc(-c2ccccc2)c2ccc3c(c2o1)CN(Cc1cccc(Cl)c1)CO3` the Potency was “inactive”. `CCc1ccc(-c2cc(C(=O)NN3CCOCC3)c3ccccc3n2)s1` was tested, and the Potency was “inactive”. In the case of `CCSc1nnc(NC(=O)CN2C(=O)C3CC=CCC3C2=O)s1` (stereo not drawn), the Potency is reported as “inactive”. For `Cc1c(-c2cccc(NC(=O)c3ccco3)c2)nc2ncccn12`, the Potency was “inactive”. With `N#C/C(=C/c1ccc(-c2ccc(Br)cc2)o1)C(=O)NC1CCCCC1` the Potency was “inactive”. With `COC(=O)c1c(C)nc2nonc2c1N` the Potency was “inactive”. For `O=C(CN(CCc1ccccc1)C(=O)c1csnn1)NCc1ccc(F)cc1`, the Potency was “inactive”. `O=C(COCc1cc(-c2ccco2)on1)NC1CCCCC1` was tested, and the Potency was “inactive”. With `O=C1[C@H](Oc2ccccc2)[C@@H](c2ccccc2)N1c1ccncc1` the Potency was 28.2 µM (active). With `COc1cc(OC)c(C(=O)OC(C)C(=O)Nc2cc(C(F)(F)F)ccc2Cl)cc1OC` (stereo not drawn) the Potency was “inactive”. For `CCN(CC)c1ccc(C=C(c2nnnn2-c2ccccc2)c2nnnn2-c2ccccc2)cc1`, the Potency was “inactive”. For `Cc1cc(O)nc(SCC(=O)Nc2ccnc3ccccc23)n1`, the Potency was “inactive”. `CCN(CC)c1cc(C)c2cc(NC(=O)c3cccc(OC)c3)ccc2n1` was tested, and the Potency was 39.8 µM (active). In the case of `O=C(NCCc1csc(-c2cccnc2)n1)c1ccc(Br)o1`, the Potency is reported as “inactive”. With `CCCCC(C(=O)NC(C)c1ccccc1)C(=O)NC(C)c1ccccc1` (stereo not drawn) the Potency was “inactive”. `CC(C)Cn1nc(NC(=O)c2cccc(Cl)c2)c2cc3ccccc3nc21` was tested, and the Potency was “inactive”. In the case of `COc1ccc(CCNC(=O)C(=O)NCC2OCCN2S(=O)(=O)c2ccc(OC)c(OC)c2)cc1` (stereo not drawn), the Potency is reported as “inactive”. For `CCCc1c(C(=O)N/N=C/c2ccc(OCc3ccc(F)cc3)cc2)nnn1-c1nonc1N`, the Potency was “inactive”. `CCCn1nnc(NC(=S)NC(=O)c2ccccc2OC)n1` was tested, and the Potency was “inactive”. In the case of `O=C(O)c1ccc(N/N=C/c2ccc(-c3ccc(Cl)cc3Cl)o2)cc1`, the Potency is reported as “inactive”. In the case of `CN(C)Cc1c(O)ccc2cc(-c3nc4ccccc4n3C)c(=O)oc12`, the Potency is reported as “inactive”. In the case of `Oc1ccc(NCc2ccc(OCc3ccccc3Cl)cc2)cc1`, the Potency is reported as 22.4 µM (active). With `COc1ccc(S(=O)(=O)Nc2ccc(-n3cccc3)cc2)cc1` the Potency was “inactive”. With `Cn1nc(-c2ccccc2)c2nc3ccccc3nc21` the Potency was “inactive”. `c1ccc(-c2nc(N3CCCCC3)nc3ccccc23)cc1` was tested, and the Potency was “inactive”. For `COc1ccc(CCNc2ccc(C(CC(N)=O)NC(=O)c3ccc(Br)cc3)cc2[N+](=O)[O-])cc1` (stereo not drawn), the Potency was 31.6 µM (active). For `NC(=O)c1cccc2cc3ccccc3cc12`, the Potency was “inactive”. In the case of `CCOc1ccccc1NC(=O)c1ccc2c(O)c(S(=O)(=O)c3ccccc3)c(O)nc2c1`, the Potency is reported as “inactive”. In the case of `COc1ccc(-n2nc3c(N4CCCC(C(=O)NCCc5ccccc5C)C4)nnc(C)c3c2C)cc1` (stereo not drawn), the Potency is reported as 20 µM (active). With `CCOCCCn1c(=N)c(C(=O)NCc2ccccc2)cc2c(=O)n3ccccc3nc21` the Potency was “inactive”. With `CCOC(=O)COc1nc(-c2ccco2)cc(-c2ccco2)c1C#N` the Potency was “inactive”. For `COc1cc(/C=C/c2ccc3cccc(OC)c3n2)c(OC(C)=O)c([N+](=O)[O-])c1`, the Potency was 35.5 µM (active). With `CCN(CC)CCCNC(=O)CSc1c2c(nc3cc(Cl)ccc13)CCCC2` the Potency was 28.2 µM (active). With `Oc1nc(-c2ccccn2)nc2sc(-c3ccccc3)cc12` the Potency was “inactive”. With `O=C(COC(=O)c1cnc(Cl)c(Cl)c1)c1ccc(F)cc1` the Potency was “inactive”. For `Cc1ccc(-c2ccc(CN3C(CC(C)C)C(=O)N(Cc4cn(CCC5OCCCO5)nn4)CCS3(=O)=O)cc2)cc1` (stereo not drawn), the Potency was 20 µM (active). With `CCOc1ccc(NC(=O)Cc2cccc3ccccc23)c([N+](=O)[O-])c1` the Potency was “inactive”. In the case of `Cc1ccc(Cl)c(OCCCCN(C)Cc2ccccc2)c1`, the Potency is reported as 28.2 µM (active). `CC(C)OC(=O)c1sc2nc(-c3ccccc3)ccc2c1N` was tested, and the Potency was “inactive”. In the case of `C(=C\c1ccco1)/C1=NN(c2ccccc2)C(c2ccco2)C1` (stereo not drawn), the Potency is reported as “inactive”. With `Cc1nnc(N2CCCC(C(=O)Nc3cc(F)ccc3F)C2)c2nn(-c3ccccc3)c(C)c12` (stereo not drawn) the Potency was 35.5 µM (active). In the case of `O=C(OCC(=O)c1ccc[nH]1)c1cncc(Br)c1`, the Potency is reported as “inactive”. With `O=C(Cc1ccccc1)Nc1ncccc1Cl` the Potency was “inactive”. For `C=CCc1ccc(O)c(-c2ccc(O)c(CC=C)c2)c1`, the Potency was 28.2 µM (active).
